Test results published in PubChem BioAssay.
Unmarked numbers belong to inactive results. For some assays here: Entries with a potency or affinity are not part of this list. Activity calls are given as the source filed them. Unless noted, how the calls were made is not given here.

Key:
[1] = antimalarial activity against Dd2 strain (AID 2302;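 active means growth inhibition above 50% at the single 2 µM test dose, taken to imply half-maximal potency below 2 µM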;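 further: 0% = DMSO untreated growth and 100% = chloroquine plus artemisinin killed control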); conditions: P. falciparum Dd2 in RBCs, LDH growth readout, 72 h; at 2 µM; active compounds read high
[2] = HepG2 cytotoxicity, primary screen, cytotoxicity control for P. falciparum antimalarial project, cell-based, ATP luminescence (AID 2303;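 active means inhibition above 50%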;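 further: 0% = DMSO wells and 100% = digitonin-killed cells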); conditions: HepG2 viability, 24-48 h, at 10 µM, active compounds read high
[3] = molecular target: L-lactate dehydrogenase (Plasmodium falciparum (isolate CDC / Honduras)) (UniProt Q27743); test: PfLDH activity inhibition – cell lysate, 3D7 strain, counter-screen for P. falciparum growth inhibition project (AID 2304);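 further: 0% = vehicle and 100% = reference inhibitor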; conditions: P. falciparum 3D7 crude extract, LDH APAD/NBT absorbance; at 2 µM; active compounds read high
Sequence of L-lactate dehydrogenase (Plasmodium falciparum (isolate CDC / Honduras)) (Q27743 whole entry, looked up): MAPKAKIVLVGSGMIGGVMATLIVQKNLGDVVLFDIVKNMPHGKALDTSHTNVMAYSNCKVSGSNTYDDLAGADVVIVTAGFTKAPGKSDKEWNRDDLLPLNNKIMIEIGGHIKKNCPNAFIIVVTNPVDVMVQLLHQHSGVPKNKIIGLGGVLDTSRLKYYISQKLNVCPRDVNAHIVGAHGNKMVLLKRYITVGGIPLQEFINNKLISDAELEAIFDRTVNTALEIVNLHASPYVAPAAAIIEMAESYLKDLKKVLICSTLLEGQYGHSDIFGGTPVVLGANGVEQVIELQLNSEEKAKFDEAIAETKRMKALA

[4] = inhibition of 3D7 malaria parasite growth – strain 3D7 (AID 2306);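 further: 0% = DMSO wells and 100% = chloroquine plus artemisinin control wells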; conditions: P. falciparum 3D7 erythrocytic growth, LDH absorbance, 72 h; at 2 µM; active compounds read high
[5] = molecular target: Calcium-dependent protein kinase 1 (Plasmodium falciparum (isolate 3D7)) (UniProt P62344); test: PfCDPK1 kinase inhibitors, biochemical, TCAMS library (AID 1159585; cut-off not given, nearly all actives have IC50 up to about 0.98 µM;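 further: inhibitors leave more ATP so luminescence rises with inhibition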); conditions: recombinant PfCDPK1, Kinase-Glo ATP depletion luminescence
Sequence of Calcium-dependent protein kinase 1 (Plasmodium falciparum (isolate 3D7)) (P62344 whole entry, looked up): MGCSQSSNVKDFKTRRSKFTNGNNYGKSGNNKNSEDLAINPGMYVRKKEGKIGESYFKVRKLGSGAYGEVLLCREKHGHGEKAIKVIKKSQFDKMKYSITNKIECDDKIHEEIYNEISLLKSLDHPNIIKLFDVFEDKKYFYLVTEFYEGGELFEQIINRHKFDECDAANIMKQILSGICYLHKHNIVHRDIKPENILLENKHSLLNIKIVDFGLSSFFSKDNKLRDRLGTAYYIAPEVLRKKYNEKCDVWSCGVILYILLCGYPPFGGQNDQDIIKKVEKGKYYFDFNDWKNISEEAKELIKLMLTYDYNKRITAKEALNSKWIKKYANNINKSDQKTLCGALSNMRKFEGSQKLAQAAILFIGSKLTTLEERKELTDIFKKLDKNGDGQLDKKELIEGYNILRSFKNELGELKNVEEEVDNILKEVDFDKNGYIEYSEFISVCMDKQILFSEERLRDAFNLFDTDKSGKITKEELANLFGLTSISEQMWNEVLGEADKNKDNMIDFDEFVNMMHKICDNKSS

[6] = molecular target: Plasmodium falciparum protein kinase 6 (PK6, PF3D7_1337100) (UniProt Q8IDW1); test: PfPK6 kinase inhibitors, biochemical, TCAMS library (AID 1159586); conditions: recombinant PfPK6, Kinase-Glo ATP depletion luminescence
Sequence of Plasmodium falciparum protein kinase 6 (PK6, PF3D7_1337100) (Q8IDW1 1-305): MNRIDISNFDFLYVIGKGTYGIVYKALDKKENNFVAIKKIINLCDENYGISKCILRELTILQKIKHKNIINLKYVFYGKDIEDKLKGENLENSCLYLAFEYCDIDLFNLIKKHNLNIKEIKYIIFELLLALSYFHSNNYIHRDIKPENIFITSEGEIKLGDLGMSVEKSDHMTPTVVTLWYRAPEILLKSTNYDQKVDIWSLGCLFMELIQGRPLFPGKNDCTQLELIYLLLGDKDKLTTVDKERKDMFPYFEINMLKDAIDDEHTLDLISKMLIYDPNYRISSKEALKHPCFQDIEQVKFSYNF

[7] = molecular target: Protein kinase 7 (PK7), Plasmodium falciparum 3D7 (PF3D7_0213400) (UniProt Q7YTF7); test: inhibition of Plasmodium PK7 catalytic activity – biochemical, TCAMS antimalarial set, Kinase-Glo luminescence (AID 1159587); conditions: recombinant PfPK7, Kinase-Glo ATP depletion luminescence
Sequence of Protein kinase 7 (PK7), Plasmodium falciparum 3D7 (PF3D7_0213400) (Q7YTF7 1-343): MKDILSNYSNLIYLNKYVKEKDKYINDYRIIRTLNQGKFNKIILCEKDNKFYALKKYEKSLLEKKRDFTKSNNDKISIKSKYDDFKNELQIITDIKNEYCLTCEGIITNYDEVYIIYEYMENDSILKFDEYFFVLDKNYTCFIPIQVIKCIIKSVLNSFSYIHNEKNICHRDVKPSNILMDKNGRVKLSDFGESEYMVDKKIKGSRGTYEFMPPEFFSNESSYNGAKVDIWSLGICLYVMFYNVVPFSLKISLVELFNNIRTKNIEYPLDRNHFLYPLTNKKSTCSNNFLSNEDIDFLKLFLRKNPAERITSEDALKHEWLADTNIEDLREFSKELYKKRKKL

[8] = molecular target: Calcium-dependent protein kinase 4 (Plasmodium falciparum (isolate 3D7)) (UniProt Q8IBS5); test: PfCDPK4 kinase inhibitors, biochemical, TCAMS library (AID 1159588; cut-off not given, nearly all actives have IC50 up to about 0.91 µM); conditions: recombinant PfCDPK4, Kinase-Glo ATP depletion luminescence
Sequence of Calcium-dependent protein kinase 4 (Plasmodium falciparum (isolate 3D7)) (Q8IBS5 whole entry, looked up): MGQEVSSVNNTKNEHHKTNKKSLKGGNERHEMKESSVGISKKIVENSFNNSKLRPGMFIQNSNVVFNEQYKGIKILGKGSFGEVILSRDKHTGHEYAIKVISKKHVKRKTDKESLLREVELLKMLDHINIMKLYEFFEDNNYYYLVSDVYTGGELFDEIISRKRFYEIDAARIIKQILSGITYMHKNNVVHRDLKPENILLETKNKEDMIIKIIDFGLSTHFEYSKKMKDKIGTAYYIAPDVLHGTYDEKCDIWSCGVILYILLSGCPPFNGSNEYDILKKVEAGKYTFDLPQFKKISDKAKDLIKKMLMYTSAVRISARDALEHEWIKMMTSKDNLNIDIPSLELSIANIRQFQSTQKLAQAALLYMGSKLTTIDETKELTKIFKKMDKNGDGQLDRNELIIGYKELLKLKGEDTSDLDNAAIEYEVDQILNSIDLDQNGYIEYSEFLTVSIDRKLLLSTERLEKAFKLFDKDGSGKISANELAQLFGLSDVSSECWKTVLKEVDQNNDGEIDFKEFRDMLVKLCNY

SMILES | growth inhibition [1] | inhibition [2] | inhibition [3] [%] | growth inhibition [4] | outcome [5] | outcome [6] | outcome [7] | outcome [8]
CCCCCc1cnc2nc(N)nc(N)c2c1 | 6% | 72% (active) | -1 | 82% (active) | inactive | inactive | inactive | inactive
O=C(NCCN1CCCC1)c1cc(-c2ccc(Cl)c(O)c2)c(-c2ccncc2)o1 | -5% | -23% | 0 | 92% (active) | inactive | inactive | inactive | inactive
CCCN(CCC)CCCN(CCCN(CCC)CCC)c1cc(C)nc(Nc2ccc(Cl)cc2)n1 | 101% (active) | 34% | -6 | 101% (active) | inactive | inactive | inactive | inactive
O=C(Nc1cc(F)cc(F)c1)N[C@H]1CCN(CCCCCNC(=O)[C@@H]2C[C@H]2c2ccc(Cl)c(Cl)c2)C1 | -4% | 24% | -3 | 88% (active) | inactive | inactive | inactive | inactive
COc1cc2nc(N3CCC(CNC(=O)c4cc(Br)c(Br)s4)CC3)nc(N)c2cc1OC | 97% (active) | 22% | 2 | 101% (active) | inactive | inactive | inactive | inactive
COc1ccc(-c2cnc(N)c(-c3ccc(O)c(OC)c3)c2)cn1 | 98% (active) | 23% | -1 | 97% (active) | inactive | inactive | inactive | inactive
CCCN(Cc1nnc(-c2cccs2)o1)C(=O)CSc1nnnn1-c1cc(C)cc(C)c1 | 71% (active) | 2% | 8 | 92% (active) | inactive | inactive | inactive | inactive
CN(C(=O)Cc1ccc(Cl)c(Cl)c1)C1CCN(CCCCCNC(=O)/C=C/c2ccc(Cl)c(Cl)c2)CC1 | 13% | 87% (active) | -4 | 84% (active) | inactive | inactive | inactive | inactive
CO/C(=C\C=C\c1cc2cc(Cl)c(Cl)cc2[nH]1)C(=O)NCCCN1CCN(c2cccc(OCC(=O)Nc3cccc(C(=O)c4ccccc4)c3)c2)CC1 | 88% (active) | 48% | 2 | 94% (active) | inactive | inactive | inactive | inactive
C=CCN(c1nc(NC)nc(NCc2c(OC)cccc2OC)n1)C1CCCC1 | 70% (active) | 18% | -3 | 85% (active) | inactive | inactive | inactive | inactive
FC(F)(F)c1ccc2c(NCCNc3ccnc4cc(C(F)(F)F)ccc34)ccnc2c1 | 100% (active) | 21% | 1 | 101% (active) | inactive | inactive | inactive | inactive
FC(F)(F)c1ccc2c(NCCc3ccccc3)ccnc2c1 | 9% | 14% | 0 | 87% (active) | inactive | inactive | inactive | inactive
COc1cc(C=Cc2ccc3ccccc3n2)cc(Br)c1OCC(=O)N(C)C | 87% (active) | 28% | 3 | 99% (active) | inactive | inactive | inactive | inactive
Cc1cnc(C(=O)Nc2cccc(-c3cccc(-c4nc5c(C)cccc5[nH]4)c3)c2)cn1 | 45% | 15% | -1 | 99% (active) | inactive | inactive | inactive | inactive
Cc1cc(Nc2ccc(C)c(C)c2)n2nc(C)nc2n1 | 45% | 10% | -5 | 95% (active) | inactive | inactive | inactive | inactive
CCN(CC)S(=O)(=O)c1ccc(C(C)NC(=O)c2ccccc2COc2ccccc2)cc1 (stereo not given) | 89% (active) | -3% | 4 | 100% (active) | inactive | inactive | inactive | inactive
CC(=O)Nc1ccc(C(=O)NC2CCN(c3ccnc4cc(Cl)ccc34)C2)cc1 (stereo not given) | 100% (active) | 1% | -1 | 101% (active) | inactive | inactive | inactive | inactive
CNC(=O)COC(=O)c1c2c(nc3ccccc13)C(=Cc1ccc3c(c1)OCO3)CCC2 | 36% | 7% | -2 | 83% (active) | inactive | inactive | inactive | inactive
Cc1ccccc1Nc1nc(NCCc2ccccc2)nc2ccccc12 | 18% | 32% | -1 | 82% (active) | inactive | inactive | inactive | inactive
C/C=C/C=C/C1=NCCc2cc(OCCC)ccc21 | 40% | -1% | -4 | 87% (active) | inactive | inactive | inactive | inactive

SMILES | growth inhibition [1] | inhibition [2] | inhibition [3] [%] | growth inhibition [4] | outcome [5] | outcome [6] | outcome [7] | outcome [8]
CN(C)Cc1cccc(CNC(=O)c2sccc2OCc2ccc(Cl)cc2)c1 | 88% (active) | 7% | -6 | 90% (active) | inactive | inactive | inactive | inactive
Cn1cnnc1Sc1ccc(CN2CCOc3ccc(C4=CCCCC4)cc3C2)o1 | 97% (active) | 1% | 3 | 98% (active) | inactive | inactive | inactive | inactive
c1ccc(C2CCC(N3CCC(N4CCN(c5ccccc5)CC4)CC3)CC2)cc1 (stereo not given) | 34% | 6% | -3 | 97% (active) | inactive | inactive | inactive | inactive
COc1cccc2c(NN=Cc3ccc([N+](=O)[O-])cc3)ccnc12 | 16% | 25% | -3 | 92% (active) | inactive | inactive | inactive | inactive
CN1CCN(CCCN(Cc2csc(-c3ccc(CNCc4ccccc4)cc3)n2)C(=O)c2cc(F)cc(F)c2)CC1 | 53% (active) | 60% (active) | -2 | 97% (active) | inactive | inactive | inactive | inactive
COc1ccc(-c2nc3c(N)nc(N)nc3nc2-c2ccccc2Cl)cc1 (tested in a mixture with another compound) | -1% | 45% | -2 | 93% (active) | inactive | inactive | inactive | inactive
O=c1cc(NCCCNCc2cc(Cl)cc(Cl)c2OCc2ccc(Cl)cc2)[nH]c2ccccc12 | 53% (active) | 6% | 3 | 98% (active) | inactive | inactive | inactive | inactive
O=C(Nc1ccc(Cl)c(C(F)(F)F)c1)N[C@H]1CCN(CCCCCNC(=O)[C@@H]2C[C@H]2c2ccc(Cl)c(Cl)c2)C1 | -2% | 39% | 0 | 94% (active) | inactive | inactive | inactive | inactive
Cc1c(Cn2ncc(N3C[C@@H](C)N[C@@H](C)C3)c(Cl)c2=O)cccc1NC(=O)Nc1ccc(-c2ccccc2)cc1 | 35% | 97% (active) | -6 | 97% (active) | inactive | inactive | inactive | inactive
CC(=O)Nc1ccc2[nH]cc(C3CCN(CC4CCC(NC(=O)/C=C/c5ccccc5Cl)CC4)CC3)c2n1 (stereo not given) | 79% (active) | 16% | -1 | 101% (active) | inactive | inactive | inactive | inactive
CN1CCN(CCCN(Cc2csc(-c3ccc(CNCc4ccccc4)cc3)n2)S(=O)(=O)c2ccccc2)CC1 | 78% (active) | 17% | 7 | 99% (active) | inactive | inactive | inactive | inactive
COc1ccc(-c2cc(C(=O)Nc3ccc(CCCN(C)Cc4ccc(OC)c(OC)c4)cc3)c3ccccc3n2)cc1 | 47% | 40% | -3 | 92% (active) | inactive | inactive | inactive | inactive
OC1(c2ccccc2)CCN(Cc2cccc(-c3c[nH]c4nc(NC5CCCC5)ncc34)c2)C1 (stereo not given) | 31% | 42% | -1 | 92% (active) | inactive | inactive | inactive | inactive
O=C(Nc1cccc(CN2CCN(Cc3cccc(O)c3)CC2)c1)c1ccc(Cl)c(Cl)c1 | 35% | 28% | -1 | 100% (active) | inactive | inactive | inactive | inactive
COc1ccccc1N1CCN(CCCCNC(=O)c2ccc(NC(=O)c3ccc4ccccc4c3)cc2)CC1 | 18% | 16% | 1 | 97% (active) | inactive | inactive | inactive | inactive
C=CCN1C(=O)CN(S(=O)(=O)c2ccc(-n3nc(C)cc3C)cc2)C1=S | -2% | 5% | 1 | 93% (active) | inactive | inactive | inactive | inactive
Cc1nnc2c(NC(=O)NC3CCCC3)cc3cc(-c4ccc(CN5CCN(C)CC5)cc4)ccc3n12 | 91% (active) | 100% (active) | -1 | 99% (active) | inactive | inactive | inactive | inactive
Cc1cc2ncn(-c3ccnc(N4CCN(CCCN5CCCC5)CC4)n3)c2cc1C | 49% | 24% | -4 | 100% (active) | inactive | inactive | inactive | inactive
Nc1cccc(CNCc2ccc(-c3cccc(-c4nc5ccc(C(F)(F)F)cc5[nH]4)c3)cc2)c1 | 100% (active) | 60% (active) | -2 | 100% (active) | inactive | inactive | inactive | inactive
CCCC(CNCc1cccc(C)c1)CNc1cc(=O)c2ccccc2[nH]1 (stereo not given) | 89% (active) | -2% | -7 | 99% (active) | inactive | inactive | inactive | inactive
